Several values for one entry are separate records, joined by “and”; a condition that tells them apart may be missing. Identical values can stand only once. The campaign covered roughly 340,000 compounds. About 3,300 (0.97%) were called active. Not shown: some 9% with an inconclusive outcome. Calls follow the shape of the dose curve; as a rule, active = well fitted inhibition curve with a large enough effect; inconclusive = small, poorly fitted or top-dose-only effect, or effect the other way; inactive = flat fitted curve, though single readings scatter. The list shows a part of the results.
Experiment: qHTS Assay for Modulators of miRNAs and/or Inhibitors of miR-21; also: nearly all actives have a fitted effect of over 55% in size
Conditions: HeLa miR-21-FLuc reporter, luciferase luminescence, 48 h; actives lower the signal
Method in brief: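 HeLa miR-21-FLuc reporter line, endogenous miR-21; 2000 cells/well in DMEM/10% FBS; compound titration up to ~40uM final, 48 h, 37 degree Celsius; luciferase detection reagent, 15 min lysis, CCD luminescence.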
Potency is read from the fitted curve at half-maximal effect.

Potency, active:
CS(=O)(=O)c1cnc2c(-c3ccsc3)cnn2c1N 5.21 µM
CS(=O)(=O)c1cnc2c(-c3ccc(F)cc3)cnn2c1N 1.85 µM
O=C(c1ccccc1)c1ccc2c(c1)OCCCO2 2.07 µM
O=C(CCc1ccccc1)c1ccc2c(c1)OCCCO2 3.69 µM
O/N=C(/CCc1ccccc1)c1ccc2c(c1)OCCO2 7.36 µM
Cc1cc(O)c(C(=O)Cc2csc(C)n2)c(O)c1 5.85 µM
Cc1oncc1-c1csc(-c2ccccc2)n1 5.21 µM
O=C1C2C(C(=O)N1/N=C/c1cccc([N+](=O)[O-])c1)C1C=CC2C12CC2 (centres undefined) 18.5 µM
Cc1cccc(NC(=O)Cn2c(/C=C/c3ccccc3)nc3ccccc32)c1 5.85 µM
O=C(Cn1c(/C=C/c2ccccc2)nc2ccccc21)Nc1ccc(F)cc1 5.21 µM
COc1ccc(C2CC(=O)c3ccccc3O2)cc1 (centres undefined) 16.5 µM
O=C1CC(c2ccc3c(c2)OCCO3)Oc2ccccc21 (centres undefined) 14.7 µM
O=C1CC(c2ccc3c(c2)OCCO3)Oc2ccc([N+](=O)[O-])cc21 (centres undefined) 0.261 µM
Cc1ccc2c(c1)OC(c1ccc3c(c1)OCCO3)CC2=O (centres undefined) 16.5 µM
CC(C)c1nc(C#N)c(NN)o1 16.5 µM
N/C(=N\OC(=O)/C=C/c1ccccc1Cl)c1cccnc1 2.07 µM
N/C(=N\OC(=O)/C=C/c1ccccc1Cl)c1ccncc1 0.414 µM
COc1ccc(-n2nc3cc(C)c(N)c(Br)c3n2)cc1 4.14 µM
CC1CCC/C(=N\Nc2ccc(Cl)c(C(=O)O)c2)C1 (centres undefined) 6.56 µM
O=[N+]([O-])c1ccc2cn(-c3ccccc3)nc2c1 1.65 µM
Fc1ccccc1/C=N/Nc1ncnc2nc[nH]c12 5.21 µM
C(=N\Nc1ncnc2nc[nH]c12)/c1cccs1 4.14 µM
Cc1ccccc1/C=N/Nc1ncnc2nc[nH]c12 6.56 µM
Cc1ccsc1/C=N/Nc1ncnc2nc[nH]c12 3.29 µM
COc1ccc(/C=N/N=C(\N)c2nonc2N)cc1OC 7.36 µM
COc1ccccc1/C=N\N=C(\N)c1ccccn1 2.07 µM
N/C(=N\N=C\c1ccc(O)c(O)c1)c1nonc1N 8.26 µM
COc1cccc(/C=N/N=C(\N)c2nonc2N)c1O 3.69 µM
N/C(=N\N=C\c1ccc(Br)o1)c1nonc1N 3.29 µM
COc1ccccc1OCc1cc(-c2ccccc2)no1 3.69 µM
Cc1cccc(OCc2cc(-c3ccccc3)no2)c1C 7.36 µM
Cc1ccc(-c2cc(N)n(-c3ccc(F)cc3)n2)cc1 4.14 µM
Cc1ccc(-c2cc(N)n(-c3ccc(C)cc3)n2)cc1 11.7 µM and 1.85 µM
O=C(O)c1cc(-c2ccc(C(F)(F)F)cc2)nc2n[nH]c(-c3ccccc3)c12 0.585 µM
COc1ccc(-c2ccc3ccccc3n2)cc1OC 2.07 µM
COc1ccc(-c2csc(-c3cccs3)n2)c(OC)c1 1.04 µM
COc1ccc(-c2nc(-c3ccc(O)cc3O)cs2)cc1OC 5.85 µM
COc1ccc(-c2csc(-c3cccs3)n2)cc1OC 6.56 µM
COc1ccc(Nc2nc(-c3cccs3)cs2)c(OC)c1 1.04 µM
Cc1ccc(/C=C2\OC(=O)c3ccccc32)cc1 3.69 µM
CSc1nsc(N/N=C/c2ccc3c(c2)OCO3)c1C#N 0.826 µM
O=C(O)c1cc(N/N=C/c2ccc(N3CCOCC3)cc2)ccc1Cl 2.07 µM
O=C(O)c1cc(N/N=C/c2ccc3c(c2)OCCO3)ccc1Cl 0.293 µM
Clc1ccccc1N/N=C/c1ccc2c(c1)OCO2 2.93 µM
CN(C)c1ccc(/C=C/C(=O)c2ccccc2O)cc1 4.14 µM
CN(C)c1ccc(C(=O)/C=C/c2ccccc2)cc1 5.21 µM
O=C1C(C=Nc2ccc(F)cc2)=C(O)c2ccccc21 2.07 µM
COC(=O)c1ccc(C(=O)N=c2sccn2C)cc1 4.14 µM
Cn1ccsc1=NC(=O)c1ccc(S(=O)(=O)C(F)F)cc1 7.36 µM
Cn1ccsc1=NC(=O)c1cccc(OC(F)F)c1 2.33 µM
Cc1cccc(C(=O)N=c2sccn2C)c1[N+](=O)[O-] 4.65 µM
Cn1ccsc1=NC(=O)c1ccc(OC(F)(F)F)cc1 4.65 µM
CCCCOc1ccc(C(=O)N=c2sccn2C)cc1OC 4.65 µM
CCCCCc1ccc(-c2ccc(C(=O)Oc3ccc(C(=O)OC)cc3)cc2)nc1 0.656 µM
CCCCc1ccc(-c2ccc(Br)cc2)nc1 3.69 µM
CCCCCc1ccc(-c2ccc(Br)cc2)nc1 3.69 µM
CCCCCc1ccc(-c2nnc(N)s2)cc1 16.5 µM
CCCCOc1ccc(-c2nnc(N)s2)cc1 14.7 µM
CCCOc1ccc(-c2nnc(N)s2)cc1 5.21 µM
COc1cc(-c2cc(=O)c3ccccc3o2)ccc1O 8.26 µM
COc1cc(-c2cc(=O)c3c(O)cc(O)cc3o2)ccc1O 4.14 µM
CCS(=O)(=O)n1nc(-c2ccc(Cl)cc2)nc1SCc1ccccc1 8.26 µM
CC(=O)c1cc(C#N)c(SCc2ccccc2)nc1C 13.1 µM
CC(=O)c1cnc2nc(SCc3ccccc3)nn2c1C 5.21 µM
CC(=O)c1cc(C#N)c(SCc2ccccn2)nc1C 7.36 µM
C=CCNCCCCOc1ccc(OCc2ccccc2)cc1 7.36 µM
COCCCNCCCCOc1ccc(OCc2ccccc2)cc1 18.5 µM
CC(O)CNCCCCOc1ccc(OCc2ccccc2)cc1 (centres undefined) 9.27 µM
CC(C)(C)C1(C)OC(=O)C(=Cc2ccc(OCC(=O)Nc3ccccc3)cc2)C(=O)O1 (centres undefined) 11.7 µM

— PubChem BioAssay AID2289 (National Center for Advancing Translational Sciences (NCATS), 2010)
